23 molecules from paper PMC12136788 can be followed below.

Where a chain is given by its changes, count along the chain named. Whole data set: some 24,000 sequences, median “enrichment r” near 0.99, cut for the highest 2% near 3.7. The sample holds the highest values, similar sequences and a random draw of the others, so the mix is not that of the screen.

To fix the notation:
B1: chr10:114798999:114799000:-_ENSMUSG00000069520_ENSMUST00000092170|mus_mus|motif|central (ssRNA)
RNA: GGGAGUUCUACAGUCCGACGAUCUCAUCUUUAUAUACCUUUUGCACGUAGUGUCGUCACUAUCUGUCAUGGAAAAUAGAGCGGCGAGCACAUCUUCCACCAACCGAACGACAAAAUAGAAUCGUAAAUCCAAAACGUCUAGUCCAACAGAGGAUUGAGCAUCA
B2: chr1:225977196:225977197:+_ENSG00000143742_ENST00000304786|hu_mus|FALSE|FALSE (ssRNA)
RNA: GGGAGUUCUACAGUCCGACGAUCAUUCCGUUUCCAAAAAUAAAGGUUUUCUAACUGGAAACCCCGACAUUCCUACUCUCUAAAGCAAACUUUAGGACGCAGGCUGGUCUCUCGGCUUUGACAGCUCCAUUACGUAAGUAUAUCCAACAGAGGAUUGAGCAUCA
B3: 29117783_29124966_335_CDS_ENSG00000163811_ENST00000407426|human|control|control (ssRNA)
RNA: GGGAGUUCUACAGUCCGACGAUCUUUUACUGUGCUGUAUAAUAAAAUGCUACCAACUGCUGUGCCAAGAGCCAAUAAGUCAGUCUGGUUACUCAUUCCUACAGCUUCUGAUUUCCUUUUUUUCCUCUGGGGACUUUCCUUGGCCAACAGAGGAUUGAGCAUCA
B4: chr7:141450121:141450122:+_ENSG00000106028_ENST00000265304|hu_mus|hu_hu_hu_mus_True|18_38 (ssRNA)
RNA: GGGAGUUCUACAGUCCGACGAUCUCAUCCGUUCUAUGCCUUUUCUUUUGUCUGGUCACUCAGAAAUAUAAUGUUAUCAGCUAUGAUUGUUGUUGCUUGUCGCCUCACAUUGUUUUUAUCCAUGUAUUCGCCAUAGUCCACUUUCAACAGAGGAUUGAGCAUCA
B5: chr4:115894766:115894767:+_ENSMUSG00000028698_ENSMUST00000030464|mus_hu|mus_mus_mus_hu_True|18_98 (ssRNA)
RNA: GGGAGUUCUACAGUCCGACGAUCUUCCACACGGAAAGUACUUGGGGGUUUUCCAACGGCCAGUACCAGUCCGGCCAAACUACCCGAACAGGGUCCUCCCCCUCUCUCCUACAGAACUAAAGCACCCGCCCCCGAACUUUCAAGCAACAGAGGAUUGAGCAUCA
B6: chr7:140404665:140404666:+_ENSG00000090266_ENST00000247866|hu_hu|hu_hu_hu_mus_False|1_108 (ssRNA)
RNA: GGGAGUUCUACAGUCCGACGAUCUGCGUACAGAGUGCCAGAGAGUUUACAGUGUCAGUCCUCGUCAUCAGGAGGGAUUCCCAGUUCUUCAUCUGUCCACUGUGAAGGAUCUGGAUAUGAAAAGUGACCCAGCACAGCUUCUGACAACAGAGGAUUGAGCAUCA
B7: chr1:39494447:39494448:+_ENSG00000168653_ENST00000372967|hu_mus|hu_hu_hu_mus_False|78_108 (ssRNA)
RNA: GGGAGUUCUACAGUCCGACGAUCGCAUCGACCAGCCUUCUUAUAGGGCUGUUCUGCACUCUGGAUUAUAAAGUGCCGGUCCAGGCUGAUGCCCAGCUUUUUCUGUAUGUCAAGGAAAGGCAUGGCUCUGCAGUGCCCUUGUCACAACAGAGGAUUGAGCAUCA
B8: 114145877_114145997_1367_3pUTR_ENSMUSG00000033545_ENSMUST00000095176|mouse|control|control (ssRNA)
RNA: GGGAGUUCUACAGUCCGACGAUCUUUGCAGUGGACAAUGUCUGUUCCACAGGCCACUACUUAGUGAUUCUUCCCUUUCAGAACCGAGUCUCUGAGAGGUGAGGGAGGUGAGGCUGCUGUAGAGCCUGGCUGGGGGCGCCUCUGCAACAGAGGAUUGAGCAUCA
B9: chr7:130337358:130337359:+_ENSMUSG00000052707_ENSMUST00000094053|mus_mus|FALSE|FALSE (ssRNA)
RNA: GGGAGUUCUACAGUCCGACGAUCACAAGAUUUUUUGACCGGGGAACUGGUUUCCUGAGAACCAUGCUCUUUGAUUUAGGACAGGAAUAGAAAACAGAAGAACAUGGCCAACUGCUGCUCUUUUCCCAGAGAUAGAAGCGUCUUCAACAGAGGAUUGAGCAUCA
B10: chr2:165877891:165877892:+_ENSMUSG00000027678_ENSMUST00000088095|mus_mus|motif|central (ssRNA)
RNA: GGGAGUUCUACAGUCCGACGAUCGAACCUCUGGAUACAUCUUCGGAUUAUGUCUUCAAAGCCAGGCCUCAUGGAAGAUCGGAGUGAGUUUGUAUCUAUAUUGACAACCUUUCCGGAAAGGUCAUGUCUGGUAAUAAAGCUCUCCAACAGAGGAUUGAGCAUCA
B11: chr13:100193591:100193592:-_ENSMUSG00000052727_ENSMUST00000064762|mus_mus|FALSE|FALSE (ssRNA)
RNA: GGGAGUUCUACAGUCCGACGAUCUUAAACCCUCAGAGUAAAAGAGCAGUGCGAAACAUACGCUUUACAGACGAAAAUAAACUAAAAUGUAAAUUUUGAAAUAAAUAACUAACAUAGAAAAUAAAAUGAGGUCAUUGUUCACUACAACAGAGGAUUGAGCAUCA
B12: chr19:7500544:7500545:-_ENSMUSG00000024758_ENSMUST00000025667|mus_mus|FALSE|FALSE (ssRNA)
RNA: GGGAGUUCUACAGUCCGACGAUCACAGACACGUACACAAUUUCAUUAGUAAUUUUUUCAUCUCUACGAGUCUUUGUUUAAAAAAACAAAACCGAAAAAACCCUCUCAUGUAACACAGAAACCUUUCCAAUUAUUUUAACACAGCAACAGAGGAUUGAGCAUCA
B13: chr3:32586495:32586496:-_ENSG00000144635_ENST00000273130|hu_hu|FALSE|FALSE (ssRNA)
RNA: GGGAGUUCUACAGUCCGACGAUCUUUCUGUAAAGAAUCCAAAGCAGUCCAAGGCUUUGACAUGUCAACAACCAGCAUAACUAGAGUAUCCUUCAGAGAUACGGCAUCCAGUGAAAAUUUAAGGAGGCCUUUGUGAUAUAGGUCCAACAGAGGAUUGAGCAUCA
B14: chr13:100193591:100193592:-_ENSMUSG00000052727_ENSMUST00000064762|mus_mus|motif|central (ssRNA)
RNA: B11 RNA with U82G, A83G
B15: 44559432_44560298_1111_3pUTR_ENSMUSG00000032096_ENSMUST00000034607|mouse|control|control (ssRNA)
RNA: GGGAGUUCUACAGUCCGACGAUCACAUUUGGAUGCGUCUGUAGCUGCACCCCUUUCUUAUCUUCAUUUUCUACAUGAAGACGAAUCCGGCCAAAUUUGUCAUCUGAGAUCCUAAGCAUGAUCAUGCCAUGCAACUCCAUAUUCCAACAGAGGAUUGAGCAUCA
B16: chr15:55677894:55677895:-_ENSG00000260916_ENST00000569205|hu_mus|motif|central (ssRNA)
RNA: GGGAGUUCUACAGUCCGACGAUCGGAACAUUCUAGAGUCAGUCCACAGUUGUCACUGGCUGUGGCAGAAUUCACGAUCUCGGUAUCAGAACCCUCAUGAUUGAUGACAGUCCAGCCACAAGAUGAGUCGCUGUCGCUGGAACUCAACAGAGGAUUGAGCAUCA
B17: chr5:133537698:133537699:-_ENSG00000113575_ENST00000481195|hu_mus|FALSE|FALSE (ssRNA)
RNA: GGGAGUUCUACAGUCCGACGAUCGCUCUCGUGAUUCCCUCGGAGUAUGGUGAUGCGCUCUCGGUAACGAACCUUAAGAGCUACAAGCAGUGUAACUGUUUCAACAGAGUAAUAUCCUCUGUCCACAUAGUCUCCCAUAAACAGCAACAGAGGAUUGAGCAUCA
B18: chr7:129114946:129114947:-_ENSMUSG00000034951_ENSMUST00000057576|mus_hu|motif|central (ssRNA)
RNA: GGGAGUUCUACAGUCCGACGAUCAUCAACAAGCAUCAUUAAGCUGUUCUGCAUACCUGUUAGCUUGGCAGAAAUCACAGCGGUGUCCUGAGUCUUAAAUGUCUCCUCAAUAUCGGCGCUCAACGUGCUCCACUUAUCUGCUUCCAACAGAGGAUUGAGCAUCA
B19: chr2:179515052:179515053:+_ENSMUSG00000000305_ENSMUST00000000314|mus_hu|mus_mus_mus_hu_False|28_108 (ssRNA)
RNA: GGGAGUUCUACAGUCCGACGAUCGCUUUCCCGCGCAGUCACCGUGAACGCCACCUGCUCGGAGGGGACCUGCAGCUCCCGGGUGGCGAAGACUGUCCCAUCUGCCCCGACUUUGAAGUCCAUGCUGUUGGUCUCAUAUUGUGUCAACAGAGGAUUGAGCAUCA
B20: 110384571_110384691_763_CDS_ENSG00000138802_ENST00000265175|human|control|control (ssRNA)
RNA: GGGAGUUCUACAGUCCGACGAUCUCCUGAAAGACUUUGCUGCUGGUGGUGCUGUUGUGAUGGUAGAGGUGGAAGUGGCGAUGGAUGGCUGAUAGCUGUAUUUUGACCAGAGAAUGAAUUAUCUUUAACUGGCCUAACAGUCGGCAACAGAGGAUUGAGCAUCA
B21: chr22:38881817:38881818:-_ENSG00000100201_ENST00000396821|hu_mus|motif|central (ssRNA)
RNA: GGGAGUUCUACAGUCCGACGAUCUAAUUAUAGACUGGAUCUUUUGGGUGGGCAGAAGAAACCUGGCAGUGAAAUUUUAACGGUCUGCAUUAAAAAAAGAUAAACCGUAAUGGUUGAGAAAAGAAAAAAUAAAAAUGAAAAGGUCAACAGAGGAUUGAGCAUCA
B22: chr22:38881817:38881818:-_ENSG00000100201_ENST00000396821|hu_mus|FALSE|FALSE (ssRNA)
RNA: B21 RNA with G81U, G82A
B23: chr1:109605286:109605287:-_ENSG00000197780_ENST00000461096|hu_mus|hu_hu_hu_mus_True|58_108 (ssRNA)
RNA: GGGAGUUCUACAGUCCGACGAUCAAGAACAAUAACAACAUUCAGUAACCUCUUUAAAUGCAAUUAUCCUUAUUAUAAACUAAGGGCAAUAAUAAUUUAAUACCGUAAGUGAACUACACACAAAGCCUGAACCGCGAAAAUGGUCAACAGAGGAUUGAGCAUCA

In this experiment the target is T1, UNK ZnF1-3 (human, UniProt Q9C0B0 31-174).
T1 sequence: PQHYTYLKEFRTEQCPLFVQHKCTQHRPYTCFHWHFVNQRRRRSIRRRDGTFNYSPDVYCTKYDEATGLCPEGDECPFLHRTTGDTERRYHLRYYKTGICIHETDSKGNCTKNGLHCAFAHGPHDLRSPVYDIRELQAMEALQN
Nature of the experiment: nsRBNS (natural sequence RNA bind-n-seq); RBNS binding buffer (assumed for nsRBNS): 25 mM Tris pH 7.5, 150 mM KCl, 3 mM MgCl2, 0.01% Triton X-100, 500 ug/ml BSA, 20 U/ml SUPERase-In, 4 C; UNK is unkempt and MSI1 is Musashi-1; names of the RNAs are library labels; protein concentration not given here; high values mean tight binding.
B1 showed a binding signal of 0.824 enrichment R. Molecule B2 gave a binding signal of 0.892 enrichment R.

In turn, B3 registered a binding signal of 0.828 enrichment R. Take B4: the binding signal worked out at 0.364 enrichment R. Turning to B5, the binding signal came out at 1.44 enrichment R. Take B6: the binding signal is 1.16 enrichment R. Next, B7: 1 enrichment R; B8: 0.695 enrichment R. For B9, the binding signal is 0.987 enrichment R.

With B10, the binding signal was 0.788 enrichment R. As to B11, the binding signal came out at 5.86 enrichment R. Molecule B12 displayed a binding signal of 1.21 enrichment R. In turn, B13 had a binding signal of 1.74 enrichment R.

As for B14, the binding signal amounted to 4.73 enrichment R. The molecule B15 showed a binding signal of 0.578 enrichment R. Next, B16: 0.495 enrichment R. B17 gave a binding signal of 0.691 enrichment R. Take B18: the binding signal was 0.781 enrichment R. Next, B19: 0.727 enrichment R; B20: 1.16 enrichment R; B21: 8.6 enrichment R. Molecule B22 came in with a binding signal of 6.63 enrichment R. Next, B23: 1.22 enrichment R.
